Experimental data as given in PubChem BioAssay AID624414 (National Center for Advancing Translational Sciences (NCATS), 2012).
The whole screen tested about 410,000 compounds, of which about 480 (0.12%) were called active. The sample holds actives, similar compounds and a random draw of the others, so the mix is not that of the screen. Unmarked numbers belong to inactive results. Rule as the data show it: active = activation above about 50%; inconclusive = mostly about 30% to 49%; inactive = weaker than that.

What follows are compounds tested against Mucolipin-1 (Homo sapiens) (UniProt Q9GZU1) (assay: qHTS for Agonists of the Human Mucolipin Transient Receptor Potential 1 (TRPML1)). Conditions: TRPML1-expressing cells, Ca2+ dye fluorescence, FDSS; hits give high values.
Sequence of Mucolipin-1 (Homo sapiens) (Q9GZU1 whole entry, looked up, the tested form may be a part): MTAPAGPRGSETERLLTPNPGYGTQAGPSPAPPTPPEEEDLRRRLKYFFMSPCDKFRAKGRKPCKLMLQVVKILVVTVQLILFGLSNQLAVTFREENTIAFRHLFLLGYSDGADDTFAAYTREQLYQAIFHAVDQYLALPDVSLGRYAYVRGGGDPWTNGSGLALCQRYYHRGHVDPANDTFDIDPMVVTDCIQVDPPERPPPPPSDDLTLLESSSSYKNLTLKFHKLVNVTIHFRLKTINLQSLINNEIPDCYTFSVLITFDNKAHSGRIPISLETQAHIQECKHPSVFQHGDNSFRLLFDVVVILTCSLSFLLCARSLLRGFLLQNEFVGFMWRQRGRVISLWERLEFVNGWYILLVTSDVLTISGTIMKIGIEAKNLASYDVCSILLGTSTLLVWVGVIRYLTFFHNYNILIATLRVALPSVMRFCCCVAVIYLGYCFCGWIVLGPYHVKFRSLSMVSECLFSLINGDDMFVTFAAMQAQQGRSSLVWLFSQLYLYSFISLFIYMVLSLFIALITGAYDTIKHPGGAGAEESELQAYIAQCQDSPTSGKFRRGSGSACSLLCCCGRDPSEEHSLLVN
Source text: Mutations of human Mucolipin transient receptor potential 1 (TRPML1) cause type IV mucolipidosis (ML4), a devastating neurodegenerative disease in young children. […] Currently, there is no treatment for ML4. […] Under physiological conditions, TRPMLs regulate membrane trafficking by transducing information about PI(3,5)P2 levels into changes in juxtaorganellar Ca2+, thereby triggering membrane fusion/fission events in the late endocytic pathways (endolysosomal trafficking). In addition, TRPML1 mediates release of Fe2+ from late endosomes and lysosomes, which is essential for cellular iron metabolism. Thus, impaired ion (Ca2+ and Fe2+) homeostasis underlies lysosomal dysfunction and ML4 phenotypes. In ML4 cells, the problem is twofold. First, defective Ca2+-dependent membrane trafficking due to TRPML1-deficiency causes accumulation of lipids and other bio-materials in the lysosome. The second strike comes from the lysosomal iron overload (due to impairment of TRPML1's Fe2+ conductivity), which converts the accumulated materials into the nondegradable (resistant to lysosomal degradation) lipofuscin (also called aging pigment) in the lysosome. Lipofuscin accumulation dramatically compromises the functions of lysosomes.
Niemann-Pick type C (NPC) disease is another lysosome storage disease (LSD) with severe neurodegeneration during the childhood. Currently, there is no cure for NPC. […] Thus, TRPML1 is likely to be an essential regulator of lysosome ion homeostasis. We specifically hypothesize that stimulating TRPML1's Fe2+/Ca2+ channel activity in the lysosome using synthetic agonists can alleviate neurodegeneration associated with ML4 or NPC.
To this end, a high throughput screen was developed in a miniaturized format to screen against the Molecular Libraries Small Molecule Repository (MLSMR) to find small molecules that act either as inhibitors or agonist against the TRPML1 channel.
NIH Chemical Genomics Center [NCGC]
NIH Molecular Libraries Probe Centers Network [MLPCN]
Assay Submitter (PI): Haoxing Xu, University of Michigan Ann Arbor
TRPML1-DL cells are dissociated from flasks, counted and, brought up to a density of 500,000 cells per mL of media containing a 1X Tet inducer. Using a Multidrop Combi, 3uL of this cell solution is dispensed to each well of a 1536 TC treated, black, clear bottom hi base plate for a final cell density of 1,500 cells per well. The assay plates are incubated overnight (approximately 16 hours) at 37 degrees C and 5% CO2. Using a Multidrop Combi, 2uL of ABD Ca8 no wash dye plus quencher is added to each well. The assay plates incubate at room temperature in the dark for 45-90 minutes. The assay plate is read on the FDSS using the following protocol: 10 second baseline read, 23nL of compounds and controls are added using 1536 pintool, agonist read for 110 seconds, 1 uL EC80 addition (4uM final 54-4 diluted in media), antagonist read for 110 seconds.
Also: 0% is about no effect.

Structure (SMILES) | activation
OC(Cc1ccc2ccccc2n1)c1ccc(Cl)c(Cl)c1 (centres undefined) | 0.0951%
CCN(CC)c1ccc2cc(C(N)=O)/c(=N\NC(=O)c3ccncc3)oc2c1 | 81% (active)
CC(=O)Nc1ccc(S(=O)(=O)N2N=NC3C2C2CC4C3(CN(C(=O)OC(C)(C)C)S4(=O)=O)O2)cc1 (centres undefined) | 0.118%
CN(C)c1ccc(/C=N\Nc2ccc([N+](=O)[O-])cc2[N+](=O)[O-])cc1Cl | -0.0634%
CC(=O)c1ccc(NS(=O)(=O)c2ccc(-c3cc(C)no3)s2)cc1 | -0.182%
CCCCCCCNc1ccc(/C=C/c2ccnc3ccccc23)cc1 | 6.43%
O=C(O)C1=C/C(=C/C=[N+]2c3cc(O)c(O[C@H]4OC(CO)[C@@H](O)[C@@H](O)[C@@H]4O)cc3C[C@@H]2C(=O)[O-])C[C@H](C(=O)O)N1 (some centres undefined) | -0.0321%
Cc1cc(C)cc(NC(c2nnc(-c3cccc(F)c3)o2)c2ccc(F)cc2Cl)c1 (centres undefined) | 0.152%
COc1cc(OC)c(/C=C/c2ccnc3ccccc23)c(OC)c1 | -0.602%
Cc1cc[n+](C2CCCCC2)cc1 | 3.69%
CCOc1ccc2oc(=O)cc(CN3CCN(C(=O)c4ccc(F)cc4)CC3)c2c1 | 0.651%
CCOc1ccccc1N(CC)C(=O)c1cc2ccc3cccnc3c2[nH]1 | 1.16%
COc1cc2nc(N3CCCN(C)CC3)nc(NC(C)C)c2cc1OC | -0.755%
Cc1ccc2nc(CNC(=O)c3ccccc3)[nH]c2c1 | 2.07%
CCN(CC)/[N+]([O-])=N/OCOC(=O)Cc1c(C)n(C(=O)c2ccc(Cl)cc2)c2ccc(OC)cc12 | 1.25%
CN(C)c1ccc(/C=C2\NC(=S)N(Cc3ccccc3)C2=O)cc1 | 66.5% (active)
Cc1cccc(-c2nnc(SC(C)C(=O)Nc3ccccc3)n2C)c1 (centres undefined) | -0.995%
O=S(=O)(Nc1cccc2cccnc12)c1cccc2cccnc12 | 0.864%
S=c1[nH]c(=S)c2n[nH]nc2[nH]1 | 0%
O=C(C[n+]1ccncc1)c1ccc2c(c1)CCCC2 | -0.708%

Structure (SMILES) | activation
O=C1CC(c2ccccc2)CC2=C1C(c1ccco1)n1nc(C(F)(F)F)nc1N2 (centres undefined) | -1.28%
O=C(c1ccc2c(c1)N(Cc1ccccc1)C(=O)c1ccccc1S2(=O)=O)N1CCC(Cc2ccccc2)CC1 | 0.0562%
CCC(C(=O)Nc1cccc(Cl)c1C)n1nc(-c2ccc(C)cc2)ccc1=O (centres undefined) | 3.09%
CN(C)c1ccc(/C=c2\[nH]c(=O)/c(=C/c3ccc(N(C)C)cc3)[nH]c2=O)cc1 | 0.206%
Cc1ccc(-c2nc(=N)sn2Cc2ccccc2)cc1 | 0.856%
CC(C)(C)c1ccc(C(=O)C[n+]2cccc3cc(Cl)ccc32)cc1 | 0.444%
O=C(CSc1nccn1Cc1ccc(Cl)cc1)NCc1ccccc1 | -1.21%
CN(C)c1ccc(/C=C/c2sc3ccccc3[n+]2CCCCBr)cc1 | 6.96%
CC(C)(C)C1CCC(NC(=O)c2cnn3c2NC(=C2CC2)C=C3C(F)F)CC1 (centres undefined) | -1.12%
Nc1ccccc1N | -0.412%
CN1C(=O)c2cccc3c(N)ccc(c23)C1=O | 85.5% (active)
Cc1ccc(Cl)cc1N(C)C(=O)C1CCCN(c2ncnc3onc(-c4ccc(F)cc4)c23)C1 (centres undefined) | 0.938%
CCOCCCNC(=O)c1ccc2nc(CCc3ccccc3)oc2c1 | 2.82%
C/C=C/NNC(=O)Cc1ccc(OC)cc1 | -0.93%
ClC/C=C/C[n+]1ccccc1Cl | 0.254%
SCc1nc2ccc(Cl)cc2[nH]1 | -0.507%
CCCc1cc(=O)n2[nH]c(NCc3ccc(CC)cc3)nc2n1 | -0.211%
C=COC(=O)N1CCN(/[N+]([O-])=N/Oc2ccc([N+](=O)[O-])cc2[N+](=O)[O-])CC1 | 1.19%
Cc1ccc(CNC(=O)c2cccc3c2C(=O)c2ccc(N4CCC(C)CC4)cc2S3(=O)=O)cc1 | 66.9% (active)
O=C(COC(=O)c1ccccc1OCCOc1ccccc1)Nc1cccc(Br)c1 | -1.41%

Structure (SMILES) | activation
Cc1cccc(-n2ncc(C(=O)N3CCc4ccccc4C3)c2C2CCN(C(=O)OC(C)(C)C)CC2)c1 | 0.364%
CC1=C(c2ccc(F)cc2)S(=O)(=O)N=C1N1CCC(C(=O)NCCc2ccccc2C)CC1 | 2.54%
Brc1cccc[n+]1Cc1cccc(C[n+]2ccccc2Br)c1 | 0.0634%
CCN1/C(=C/c2ccc3ccc(C)cc3[n+]2CC)Sc2ccccc21 | 70.1% (active)
COc1cc2nc(Cl)nc(NC3CC3)c2cc1OC | -0.998%
COc1ccc(Cn2c(=O)n(-c3ccccc3C)c(=O)c3c4c(sc32)CN(C(C)=O)CC4)cc1 | -0.696%
CC(C)(C(=O)NO)c1ccccc1 | -0.108%
COc1ccc(Cc2nc3ccc(C(=O)NCc4ccccc4Cl)cc3o2)cc1 | 0.91%
COc1ccc(C(=O)c2oc3ccccc3c2NC(=O)COc2cccc(C)c2)cc1 | -0.131%
CN(CC(=O)Nc1ccc(C(N)=O)cc1)S(=O)(=O)c1ccc2c(c1)OCCO2 | 0.311%
CSc1n[nH]c(-c2ccco2)n1 | -0.16%
COc1ccccc1C(c1nnnn1CC1CCCO1)N1CCN(c2ccccc2)CC1 (centres undefined) | 1.14%
CN(CC(=O)Nc1ccc(F)cc1)CC(=O)N1CCCCC1 | -0.517%
CCC(=O)N1CCc2cc(Br)cc(S(=O)(=O)CCC(=O)NCCc3ccc(OC)c(OC)c3)c21 | -0.301%
CN(C)c1ccc(/C=C/c2c3ccccc3nc3ccccc23)cc1 | 0.354%
OCCNc1ncnc2oc(-c3ccco3)c(-c3ccco3)c12 | 0.995%
CC(C)OCCCn1c(SCC(=O)c2ccccc2)nc2c(sc3ccccc32)c1=O | 0.121%
Cc1cccc(-n2ncc(C(=O)N3CCN(c4ccc(Cl)cc4)CC3)c2C2CCN(C(=O)OC(C)(C)C)CC2)c1 | 51.3% (active)
COc1ccc(CN(Cc2ccccc2)C(=O)c2ccc(O)cc2)cc1COc1ccc(NC(C)=O)cc1 | 1.13%
